The first test can be described thus: basal RPMI8226 viability, no added stimulus, profiling panel, cell-based, calcein-AM fluorescence, 48 h, PK04 Diversity Set (AID 1166).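 Also: cells grown under basal conditions without added stimulus.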 The conditions noted are these: RPMI8226 myeloma viability, higher = more signal.
As to `CC(C)N1C(=O)c2ccccc2[C@](C)(C(=O)NCCN2CCOCC2)[C@@H]1c1ccc(CO)cc1`, the z-score is 0.0409. Take `CCCC=C(CCC)[C@@H](NC(=O)c1cccs1)c1ccc(C(F)(F)F)cc1`: the z-score was -4.35.

Consider `C[N+](C)(C)CCCCNC(=O)[C@@H]1C[C@@H]2C(=O)N[C@@H](Cc3ccccc3)C(=O)N2[C@@H]1c1cccc(OCCO)c1`, for which the z-score is 0.0971.

For `Cc1ccc(S[C@]2(C(=O)NC3CC3)CC(=O)N(Cc3ccccc3)[C@@H]2c2ccc(CO)cc2I)cc1`, the z-score was -2.06. Turning to `CCOC(=O)C1=C[C@@H](C(C)(C)C)N(S(=O)(=O)c2ccc(C)cc2)[C@H]1c1ccc(F)cc1`, the z-score is -3. `COc1ccc(C(O)C2C=CC3C(=O)N(Cc4ccccc4)C(=O)C3N2n2cnnc2)cc1OCc1ccccc1` (configuration not stated): the z-score was -1.79. With `CC1CC/C=C\[C@H]2OC34C=CCN(C(C)(C)C)C(=O)[C@H]3N(CCO)C(=O)[C@@H]4C2C(=O)O1` (some centres not stated), the z-score is -0.197.

A further test can be described thus: basal HepG2 mitochondrial membrane potential changes, profiling panel, cell-based, JC-1 fluorescence, 24 h, 100 nL compound (AID 1167). The conditions noted are these: higher = more signal.
Regarding `CC(=O)NCCCC[C@@H]1NC(=O)[C@@H]2C[C@H](C(=O)NCCCCCNC(=O)CS)[C@H](c3cccc(OCCO)c3)N2C1=O`, the z-score is -1.12. Regarding `COc1ccccc1CN1C(=O)c2ccccc2[C@@]2(Cc3ccccc3N(CC(C)C)C2=O)[C@@H]1c1ccc(CO)cc1`, the z-score was -0.204.

`CC(CO)N1C(=O)[C@@H]2C3C(=O)OCCC/C=C\[C@H]3OC23C=CCN(C(C)(C)C)C(=O)[C@@H]13` (some centres not stated) registered a z-score of 0.285. As for `CC1(C)[C@@H]2CC(C(O)C3C=CC4C(=O)N(Cc5ccccc5)C(=O)C4N3n3cnnc3)=C[C@H]1C2` (some centres not stated), the z-score is -0.237.

The compound `O=C1C[C@@](C(=O)NC2CC2)(c2ccc([N+](=O)[O-])cc2)[C@@H](c2ccc(CO)cc2I)N1C1CCCCC1` returned a z-score of 0.575. Same read-out and setting: to `NC(=O)NCC#Cc1ccc2c(c1)[C@]1(C(=O)N2)[C@H](C(=O)Nc2nc3ccccc3s2)[C@H]2C(=O)O[C@H](c3ccccc3)[C@H](c3ccccc3)N2[C@@H]1c1ccccc1OCCO` belongs -3.23. `O=C1c2ccccc2[C@](Cc2ccccc2I)(C(=O)NCC(F)(F)F)[C@H](c2ccc(CO)cc2)N1Cc1ccccc1Cl` registered a z-score of 0.798.

`CCC[C@@H]1C[C@@]1(CCC)[C@@H](NS(=O)(=O)c1cccc2cccnc12)c1ccc(Cl)cc1` showed a z-score of 3.46. Still for that read-out and setting: for `CCCC[C@@H]1C[C@H]1[C@@H](NC(=O)c1ccco1)c1ccc(-c2ccccc2)cc1` the value was -1.07. In turn, `Cc1ccc(S[C@]2(C(=O)NCCCN(C)C)CC(=O)N(Cc3cc(C(F)(F)F)cc(C(F)(F)F)c3)[C@@H]2c2ccc(CO)cc2)cc1` showed a z-score of 0.263. The same measure, in the same setting: to `C=C[C@@H](COC(=O)OC(C)(C)C)N(Cc1ccc(OC)cc1)S(=O)(=O)c1ccc(Br)cc1` belongs -0.997; to `COCCOC(=O)N1C(=O)[C@@]2(c3cc(C#CCC(C(=O)OC)C(=O)OC)ccc31)[C@H](C(=O)N1CCN(c3ncccn3)CC1)[C@H]1C(=O)O[C@H](c3ccccc3)[C@H](c3ccccc3)N1[C@@H]2c1ccccc1OCCO`, 1.37. Consider `CN1C(=O)C2C=CC(C(O)c3ccccc3)N(N(c3ccccc3)c3ccccc3)C2C1=O` (configuration not stated), for which the z-score was -0.885. On the same count and under the same terms, for `COc1ccc([Si](C)(C)[C@H]2[C@H](CC(=O)N3Cc4ccccc4C[C@H]3CO)O[C@@]3(C(=O)N(Cc4cccc(N5CCC5=O)c4)c4ccccc43)[C@@H]2C)cc1` the value was 0.419. `C=CCC(OC(C)=O)[C@@H]1[C@@H](N(Cc2ccc(-c3cccc(C(F)(F)F)c3)o2)C(=O)c2ccc(C)cc2)c2cc(OCCCO)ccc2N1C(=O)Cc1ccc2ccccc2c1` (some centres not stated) displayed a z-score of 2.75. Turning to `Oc1ccc2cc[n+](Cc3sc4ccccc4c3Cl)cc2c1`, the z-score is -1.4.

Consider `COC(=O)C(CC#Cc1ccc2c(c1)[C@]1(C(=O)N2)[C@H](c2ccc(OCCO)cc2)N2[C@H](c3ccccc3)[C@H](c3ccccc3)OC(=O)[C@H]2[C@@H]1C(=O)N1CCc2cc(OC)c(OC)cc2C1)C(=O)OC`, for which the z-score is -0.156. As for `COc1ccc(CCNC(=O)[C@@]2(Sc3ccc(C)cc3)CC(=O)N(C(C)C)[C@@H]2c2ccc(CO)cc2I)cc1`, the z-score stood at 0.529. For the compound `CN(C)CCCC[C@@H]1NC(=O)[C@@H]2C[C@H](C(=O)NCCCCCCN)[C@H](c3cccc(OCCO)c3)N2C1=O`, the z-score was -1.3. On the same count and under the same terms, to `C=CCN1C(=O)[C@]2(O[C@H](CCn3cc([C@H](O)c4ccccc4)nn3)[C@@H]([Si](C)(C)c3ccc(OC)cc3)[C@@H]2C)c2ccccc21` belongs -0.97; to `COC(=O)C(CC#Cc1ccc2c(c1)[C@]1(C(=O)N2)[C@H](C(=O)Nc2nc3ccccc3s2)[C@H]2C(=O)O[C@H](c3ccccc3)[C@H](c3ccccc3)N2[C@@H]1c1ccc(O)cc1)C(=O)OC`, -2.74; to `COc1cc2c(cc1O)C(c1cccs1)N(C)CC2` (configuration not stated), -1.13. Still for that read-out and setting: for `C=CC[C@]1(C(=O)NCc2ccccc2)N=C(c2ccc(OCCCO)cc2)O[C@H]1c1ccccc1N=[N+]=[N-]` the value was -0.456; for `O=C(c1ccccc1)N1Cc2ccccc2C[C@@]2(COC(c3ccc(OCCCO)cc3)=N2)C1=O`, 1.47.

As to `C=C[C@H](C)[C@@H](OC(=O)Nc1ccc(OC)cc1)c1ccc(O)c2ccccc12`, the z-score was -3.42. Regarding `CCC(CC)C(O)C1C=CC2C(=O)NC(=O)C2N1Nc1ccc(Cl)cc1Cl` (configuration not stated), the z-score was -2.18. With `COc1ccc(C#Cc2ccc3c(c2)[C@]2(C(=O)N3)[C@H](c3ccccc3OCCO)N3[C@H](c4ccccc4)[C@H](c4ccccc4)OC(=O)[C@H]3[C@@H]2C(=O)Nc2nc3ccccc3s2)cc1`, the z-score is -3.4. Same read-out and setting: to `O=C(CS)NCCCCCCNC(=O)[C@@H]1C[C@@H]2C(=O)N[C@@H](Cc3ccccc3)C(=O)N2[C@@H]1c1cccc(OCCO)c1` belongs -1.28; to `CC(C)N1C(=O)c2ccccc2[C@](C)(C(=O)NCCN2CCOCC2)[C@@H]1c1ccc(CO)cc1`, 0.916; to `CCCC=C(CCC)[C@@H](NC(=O)c1cccs1)c1ccc(C(F)(F)F)cc1`, 1.34. Same read-out and setting: to `C[N+](C)(C)CCCCNC(=O)[C@@H]1C[C@@H]2C(=O)N[C@@H](Cc3ccccc3)C(=O)N2[C@@H]1c1cccc(OCCO)c1` belongs 1.58.

For the compound `Cc1ccc(S[C@]2(C(=O)NC3CC3)CC(=O)N(Cc3ccccc3)[C@@H]2c2ccc(CO)cc2I)cc1`, the z-score amounted to 1.55. In turn, `CCOC(=O)C1=C[C@@H](C(C)(C)C)N(S(=O)(=O)c2ccc(C)cc2)[C@H]1c1ccc(F)cc1` came in with a z-score of 4.5. For `COc1ccc(C(O)C2C=CC3C(=O)N(Cc4ccccc4)C(=O)C3N2n2cnnc2)cc1OCc1ccccc1` (configuration not stated), the z-score is -0.323. For the compound `CC1CC/C=C\[C@H]2OC34C=CCN(C(C)(C)C)C(=O)[C@H]3N(CCO)C(=O)[C@@H]4C2C(=O)O1` (some centres not stated), the z-score was -0.669.

The record behind these values is PubChem BioAssay.
Also: test concentration not given here.
